This is a sample that favours compounds with a hit; in the whole collection about 6.6% have one here.
Mdm2-MdmX inh = inhibitors of human Mdm2/MdmX interaction. SaOS-2 split-luciferase Mdm2/MdmX complementation, luminescence. inhibition, % at 8 µM. actives 3% (n = 330,000). O15151+Q00987;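 active = inhibition of at least 50% at 8 µM in the primary screen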
NR3A LBD binder = NR3A (human) ligand-binding domain modulation; Tm shift relative to glycine control, % at 25 µM; actives 2.5% (n = 340,000); NR3A LBD differential scanning fluorimetry, Tm shift; 0% = protein alone, 100% = glycine-bound protein;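 active = melting temperature shift of at least 10% of the positive control shift, at one fixed dose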
Beta apoptosis = beta cell apoptosis inhibition; AID 435005; actives 0.8% (n = 300,000); INS-1E cytokine-induced death, ATP luminescence, 48 h; percent of positive-control rescue, neutral wells zero; protection from apoptosis, % (test concentration not listed);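 active = Every replicate reaches about 75%, or at least half do and their mean reaches it too, limit read from the data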;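 note: 0% = cytokine-treated negative control wells and 100% = positive control rescue; higher means more ATP so stronger rescue from cytokine killing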
MPTP block = permeability transition pore inhibition; actives 1.4% (n = 360,000); inhibition, % at 10 µM; isolated mouse mitochondria, Ca2+ swelling absorbance, 30 min; AID 602449;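 active = inhibition of 50% or more, scaled per plate between neutral and stimulator controls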;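 note: 0% = DMSO wells given calcium and 100% = 1 mM EGTA wells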
CSC inhib = blocks cancer stem cells; cancer stem cell-like cells viability, luminescence; inhibition, % at 7.5 µM; actives 1.1% (n = 300,000); AID 2717; in the data active = inhibition above about 75%; tested in HMLE shEcad cells
Gli-Sufu block = blocks Gli-Sufu signaling in a luciferase reporter; Sufu-KO-LIGHT fibroblasts, Gli luciferase reporter luminescence; actives 0.74% (n = 340,000); inhibition, % at 5 µM; AID 588413;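 active = inhibition above about 55%, limit read from the data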;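 note: 0% = DMSO-treated cells and 100% = wells with medium but no cells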
* hit, by the source's call.

How did COc1ccc(S(=O)(=O)N2CCc3ccccc3C2)cc1OC do in these assays?
Mdm2-MdmX inh: 23; NR3A LBD binder: 14*; Beta apoptosis: -7; MPTP block: 0; CSC inhib: -10; Gli-Sufu block: 3

Results for COc1cc(OC)c(C(=O)c2ccccc2[N+](=O)[O-])c(OC)c1 ?
MPTP block: 1

How did C=CCc1cccc(/C=N/NC(=O)c2ccccc2Br)c1O do in these assays?
Mdm2-MdmX inh: 38; NR3A LBD binder: 1; Beta apoptosis: 70; MPTP block: 34; CSC inhib: 57; Gli-Sufu block: 6

How did COc1ccc(-c2csc3nc(C)nc(N4CCN(C(C)=O)CC4)c23)cc1OC do in these assays?
Mdm2-MdmX inh: -6; NR3A LBD binder: -1; Beta apoptosis: 0; MPTP block: -1; CSC inhib: 4; Gli-Sufu block: 21

Results for COc1ccc(NC(=O)C(NS(=O)(=O)c2cccs2)C(C)C)cc1Cl (stereo unspecified) ?
Mdm2-MdmX inh: 6; NR3A LBD binder: -2; Beta apoptosis: -8; MPTP block: 1; CSC inhib: -6; Gli-Sufu block: 11

What do the screens show for `Cc1[nH]n(-c2ccccc2)c(=O)c1C=Nc1ccc2[nH]c(=O)[nH]c2c1`?
Mdm2-MdmX inh: 5; NR3A LBD binder: 33*; Beta apoptosis: -1; MPTP block: -1; CSC inhib: -4; Gli-Sufu block: 8

How did COc1ccc(NC(=O)CSc2nc(N3CCCCC3)nc(N3CCCCC3)n2)cc1 do in these assays?
Mdm2-MdmX inh: 12; NR3A LBD binder: 13*; Beta apoptosis: 3; MPTP block: -1; Gli-Sufu block: 38

Results for Nc1ncnc2c1ncn2[C@@H]1O[C@H](CNCc2c(OCc3ccccc3F)ccc3ccccc23)[C@@H](O)[C@H]1O ?
Mdm2-MdmX inh: 45; NR3A LBD binder: -1; Beta apoptosis: -2; MPTP block: -1; Gli-Sufu block: 42

How did Cc1ccc(C(=O)COC(=O)c2cn(-c3ccccc3)nc2-c2ccccc2)cc1[N+](=O)[O-] do in these assays?
Mdm2-MdmX inh: 1; NR3A LBD binder: -3; Beta apoptosis: 99*; MPTP block: 2; CSC inhib: inconclusive; Gli-Sufu block: 0

How did O=C(COc1ccccc1)Nc1ccc(NC(=O)c2ccco2)cc1 do in these assays?
Mdm2-MdmX inh: 15; NR3A LBD binder: 9; Beta apoptosis: 5; MPTP block: 2; CSC inhib: -4; Gli-Sufu block: -20

What do the screens show for `NC(=S)NNC(=O)c1cc(C(F)(F)F)cc(C(F)(F)F)c1`?
Mdm2-MdmX inh: 18; NR3A LBD binder: 31*; MPTP block: 4; CSC inhib: -23; Gli-Sufu block: -4

What do the screens show for `COc1ccccc1Nc1nc(-c2cccc([N+](=O)[O-])c2)nc2ccccc12`?
Mdm2-MdmX inh: 19; NR3A LBD binder: -3; Beta apoptosis: 11; MPTP block: 0; CSC inhib: 33; Gli-Sufu block: 5

What do the screens show for `COc1ccc(C(O)(CCC(C)C)C(CN2CCOCC2)c2ccc(Cl)cc2)cc1` (stereo unspecified)?
Mdm2-MdmX inh: 7; NR3A LBD binder: 16*; Beta apoptosis: 22; MPTP block: 1; CSC inhib: 29; Gli-Sufu block: 7

What do the screens show for `O=C(c1cccc(C(F)(F)F)c1)N1CCCC1`?
Mdm2-MdmX inh: -4; NR3A LBD binder: -2; Beta apoptosis: -3; MPTP block: 0; CSC inhib: -11; Gli-Sufu block: -8

How did CN(C)C(=O)c1cnc(Cc2c[nH]c3ccccc23)c(I)c1 do in these assays?
MPTP block: 0

Results for C/C(=N\NC(=O)c1ccccc1)c1c(C)[nH]n(-c2ccccc2)c1=O ?
Mdm2-MdmX inh: 38; NR3A LBD binder: 1; Beta apoptosis: 14; MPTP block: 3; CSC inhib: 58; Gli-Sufu block: 8

Results for CCCN=C1N(CC)C[C@@H]2[C@@H]3C(=O)N(Cc4ccccc4)C(=O)[C@@H]3[C@](Cc3ccccc3)(C(=O)OC)N12 ?
Mdm2-MdmX inh: -15; NR3A LBD binder: 13*; MPTP block: -1; Gli-Sufu block: 3

How did COc1cccc(C(=O)NC(=S)Nc2ccccc2N2CCOCC2)c1 do in these assays?
Mdm2-MdmX inh: 44; NR3A LBD binder: -2; Beta apoptosis: 8; MPTP block: -1; CSC inhib: 116*; Gli-Sufu block: 8

How did CCCn1c(SCC#N)nc2c(c1=O)C1(CCCC1)Cc1ccccc1-2 do in these assays?
Mdm2-MdmX inh: -19; NR3A LBD binder: -24; Beta apoptosis: 9; MPTP block: 0; CSC inhib: 127*; Gli-Sufu block: 0

What do the screens show for `CN(C(=O)c1ccccc1)c1ccccc1C(=O)NCCc1ccccc1`?
Mdm2-MdmX inh: 15; NR3A LBD binder: -1; MPTP block: 0; CSC inhib: -11; Gli-Sufu block: -1

What do the screens show for `NC(=S)N/N=C/c1cn(-c2ccccc2)nc1-c1cccnc1`?
Mdm2-MdmX inh: 1; NR3A LBD binder: -3; Beta apoptosis: 33; MPTP block: 1; CSC inhib: 35; Gli-Sufu block: -8

Results for COC(=O)c1ccc(-n2nnnc2SCC(=O)Nc2cc(OC)ccc2OC)cc1 ?
Mdm2-MdmX inh: -9; NR3A LBD binder: 0; Beta apoptosis: 3; MPTP block: 4; CSC inhib: -13; Gli-Sufu block: -4

What do the screens show for `C[C@H](CO)N1C[C@H](C)[C@@H](CN(C)S(=O)(=O)c2cccs2)Oc2c(NC(=O)Cc3ccccc3)cccc2C1=O`?
Mdm2-MdmX inh: -14; NR3A LBD binder: -2; Beta apoptosis: -1; MPTP block: 1; CSC inhib: 4; Gli-Sufu block: -7

What do the screens show for `Cc1ccc(COc2ccc(/C=N/O)cc2)cc1`?
Mdm2-MdmX inh: -154; NR3A LBD binder: -4; MPTP block: 0; CSC inhib: 8; Gli-Sufu block: -62

What do the screens show for `CC(/C=C1\SC(=S)N(NC(=O)c2cccc(O)c2)C1=O)=C\c1ccccc1`?
Mdm2-MdmX inh: -8; NR3A LBD binder: 22*; Beta apoptosis: 6; MPTP block: 12; CSC inhib: 22; Gli-Sufu block: 1

What do the screens show for `N#CCSc1nc2c(c(=O)n1Cc1ccco1)C1(CCCC1)Cc1ccccc1-2`?
Mdm2-MdmX inh: 27; NR3A LBD binder: 0; Beta apoptosis: 0; MPTP block: 0; CSC inhib: 83*; Gli-Sufu block: 4

What do the screens show for `CCOC(=O)c1c(N)sc2c(NC(C)=O)cccc12`?
Mdm2-MdmX inh: 13; NR3A LBD binder: 31*; Beta apoptosis: 2; MPTP block: -1; CSC inhib: 16; Gli-Sufu block: -3

Results for CCOC(=O)Cn1c(=NC(=O)CN2C(=O)CCC2=O)sc2cc(S(N)(=O)=O)ccc21 ?
Mdm2-MdmX inh: 0; NR3A LBD binder: -5; Beta apoptosis: -4; MPTP block: -3; CSC inhib: -16; Gli-Sufu block: -6

Screens: PubChem, several laboratories
